Experimental data: PubChem BioAssay AID1159580 (chemical genetic matrix, 2015)
“And” between values parts separate entries of the source, which are not always exact repeats. Equal entries are not always repeated. The campaign covered roughly 5,500 compounds. About 2,000 (36%) were called active. About 18% were inconclusive and are not listed. Cut-off read from the data, not from the text of the source: active = normalized growth mostly below about 0.91 (no sharp cut-off); inconclusive = no clear call, values can overlap the other calls; inactive = mostly above about 0.92. The list shows a part of the results.

Assay: chemical genetic growth profiling, strain panel (AID 1159580);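 note: tested at 20 µM; growth read once vehicle control cultures reached saturation at 30 °C; 1 = growth at the plate median or of vehicle wells; lower values mean less growth of the strain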
Conditions: S. cerevisiae deletion strains, growth OD

Measured: normalized growth

C=CC(C)(O)CC/C=C(\C)CCC=C(C)C (configuration not stated)
active: locus YDR195W, strain ref2 0.662 | locus YDR392W, strain spt3, stronger effect = lower value 0.454 | locus YER155C, strain BEM2 (second series), stronger effect = lower value 0.777 | locus YER155C, strain BEM2, stronger effect = lower value 0.807 | locus YHR079C, strain IRE1, stronger effect = lower value 0.81 | locus YHR142W, strain chs7, stronger effect = lower value 0.75 | locus YJL164C, strain tpk1, stronger effect = lower value 0.915 | locus YJL166W, strain qcr8, stronger effect = lower value 0.902
0.955 (inactive) and 0.825 (active): locus YHR030C, strain SLT2, stronger effect = lower value
inactive: locus YAL013W, strain DEP1, stronger effect = lower value 0.947 | locus YAL021C, strain ccr4, stronger effect = lower value 0.913 | locus YAL026C, strain drs2, stronger effect = lower value 0.958 | locus YAL030W, strain snc1, stronger effect = lower value 0.986 | locus YBL061C, strain skt5, stronger effect = lower value 0.951 | locus YBR009C, strain hhf1, stronger effect = lower value 0.923 | locus YBR021W, strain FUR4, stronger effect = lower value 0.863 | locus YBR023C, strain chs3, stronger effect = lower value 0.938 | locus YBR171W, strain sec66, stronger effect = lower value 0.965 | locus YBR229C, strain ROT2, stronger effect = lower value 0.999 | locus YBR231C, strain swc5, stronger effect = lower value 0.98 | locus YCL011C, strain gbp2, stronger effect = lower value 0.949 | locus YCL016C, strain dcc1, stronger effect = lower value 0.965 | locus YCL029C, strain bik1, stronger effect = lower value 0.993 | locus YCL061C, strain MRC1, stronger effect = lower value 0.969 | locus YCL069W, strain vba3, stronger effect = lower value 0.968 | locus YCR088W, strain abp1, stronger effect = lower value 0.975 | locus YDL005C, strain med2, stronger effect = lower value 0.956 | locus YDL035C, strain GPR1, stronger effect = lower value 0.956 | locus YDL040C, strain nat1, stronger effect = lower value 0.982 | locus YDL074C, strain BRE1, stronger effect = lower value 0.886 | locus YDL101C, strain DUN1, stronger effect = lower value 0.958 | locus YDL185W, strain tfp1, stronger effect = lower value 1.02 | locus YDL192W, strain arf1, stronger effect = lower value 0.952 | locus YDR001C, strain nth1, stronger effect = lower value 0.98 | locus YDR069C, strain doa4, stronger effect = lower value 0.946 | locus YDR101C, strain arx1, stronger effect = lower value 0.992 | locus YDR137W, strain rgp1, stronger effect = lower value 0.916 | locus YDR159W, strain sac3, stronger effect = lower value 0.862 | locus YDR162C, strain NBP2, stronger effect = lower value 0.92 | locus YDR297W, strain sur2, stronger effect = lower value 0.974 | locus YDR318W, strain mcm21, stronger effect = lower value 0.99 | locus YDR334W, strain swr1, stronger effect = lower value 0.944 | locus YDR335W, strain msn5, stronger effect = lower value 0.979 | locus YDR388W, stronger effect = lower value 0.985 | locus YDR502C, strain sam2, stronger effect = lower value 0.978 | locus YEL003W, strain gim4, stronger effect = lower value 0.983 | locus YEL037C, strain rad23, stronger effect = lower value 0.964 | locus YEL061C, strain CIN8 (second series), stronger effect = lower value 0.978 | locus YEL061C, strain CIN8, stronger effect = lower value 0.937 | locus YER015W, strain faa2, stronger effect = lower value 0.974 | locus YER016W, strain bim1, stronger effect = lower value 0.988 | locus YER110C, stronger effect = lower value 1.01 | locus YER111C, strain swi4, stronger effect = lower value 0.947 | locus YER167W, strain BCK2, stronger effect = lower value 0.944 | locus YFR010W, strain ubp6, stronger effect = lower value 0.903 | locus YGL078C, strain dbp3, stronger effect = lower value 0.988 | locus YGL086W, strain mad1, stronger effect = lower value 0.981 | locus YGL167C, strain pmr1, stronger effect = lower value 0.984 | locus YGL173C, strain kem1, stronger effect = lower value 0.965 | locus YGL227W, strain vid30, stronger effect = lower value 0.979 | locus YGL240W, strain doc1, stronger effect = lower value 0.964 | locus YGL248W, strain PDE1, stronger effect = lower value 0.931 | locus YGL253W, strain hxk2, stronger effect = lower value 0.984 | locus YGR135W, strain pre9, stronger effect = lower value 0.967 | locus YGR252W, strain gcn5, stronger effect = lower value 1.03 | locus YHR013C, strain ard1, stronger effect = lower value 0.964 | locus YHR027C, strain rpn1, stronger effect = lower value 0.978 | locus YHR079C, strain IRE1 (second series), stronger effect = lower value 0.999 | locus YHR094C, strain hxt1, stronger effect = lower value 1.02 | locus YHR129C, strain ARP1, stronger effect = lower value 0.939 | locus YHR200W, strain rpn10, stronger effect = lower value 0.991 | locus YIL066C, strain RNR3, stronger effect = lower value 0.934 | locus YIL073C, strain SPO22, stronger effect = lower value 0.88 | locus YIL125W, strain kgd1, stronger effect = lower value 1.02 | locus YIR030C, strain dcg1, stronger effect = lower value 1.01 | locus YJL092W, strain hpr5, stronger effect = lower value 0.965 | locus YJL095W, strain BCK1 (second series), stronger effect = lower value 0.99 | locus YJL095W, strain BCK1, stronger effect = lower value 0.869 and 0.946 | locus YJL115W, strain asf1, stronger effect = lower value 0.954 | locus YJL129C, strain trk1, stronger effect = lower value 0.923 | locus YJL134W, strain LCB3, stronger effect = lower value 0.997 | locus YJL154C, strain vps35, stronger effect = lower value 0.959 | locus YJL168C, strain set2, stronger effect = lower value 1.01 | locus YJL187C, strain SWE1 (second series), stronger effect = lower value 0.946 | locus YJL187C, strain SWE1, stronger effect = lower value 0.986 | locus YJR043C, strain POL32, stronger effect = lower value 0.978 | locus YJR066W, strain TOR1, stronger effect = lower value 0.911
